Experimental findings from PubChem BioAssay AID624341 (National Center for Advancing Translational Sciences (NCATS), 2012) are described below.

Active and inactive are the calls of the source.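 Rule for the calls: active = potency half-inhibition concentration of 75 µM or lower; inconclusive = potency above 75 µM but under 100 µM; inactive = potency of 100 µM or higher.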

Chain of Ubiquitin carboxyl-terminal hydrolase 7 (Homo sapiens) (Q93009 whole entry, looked up): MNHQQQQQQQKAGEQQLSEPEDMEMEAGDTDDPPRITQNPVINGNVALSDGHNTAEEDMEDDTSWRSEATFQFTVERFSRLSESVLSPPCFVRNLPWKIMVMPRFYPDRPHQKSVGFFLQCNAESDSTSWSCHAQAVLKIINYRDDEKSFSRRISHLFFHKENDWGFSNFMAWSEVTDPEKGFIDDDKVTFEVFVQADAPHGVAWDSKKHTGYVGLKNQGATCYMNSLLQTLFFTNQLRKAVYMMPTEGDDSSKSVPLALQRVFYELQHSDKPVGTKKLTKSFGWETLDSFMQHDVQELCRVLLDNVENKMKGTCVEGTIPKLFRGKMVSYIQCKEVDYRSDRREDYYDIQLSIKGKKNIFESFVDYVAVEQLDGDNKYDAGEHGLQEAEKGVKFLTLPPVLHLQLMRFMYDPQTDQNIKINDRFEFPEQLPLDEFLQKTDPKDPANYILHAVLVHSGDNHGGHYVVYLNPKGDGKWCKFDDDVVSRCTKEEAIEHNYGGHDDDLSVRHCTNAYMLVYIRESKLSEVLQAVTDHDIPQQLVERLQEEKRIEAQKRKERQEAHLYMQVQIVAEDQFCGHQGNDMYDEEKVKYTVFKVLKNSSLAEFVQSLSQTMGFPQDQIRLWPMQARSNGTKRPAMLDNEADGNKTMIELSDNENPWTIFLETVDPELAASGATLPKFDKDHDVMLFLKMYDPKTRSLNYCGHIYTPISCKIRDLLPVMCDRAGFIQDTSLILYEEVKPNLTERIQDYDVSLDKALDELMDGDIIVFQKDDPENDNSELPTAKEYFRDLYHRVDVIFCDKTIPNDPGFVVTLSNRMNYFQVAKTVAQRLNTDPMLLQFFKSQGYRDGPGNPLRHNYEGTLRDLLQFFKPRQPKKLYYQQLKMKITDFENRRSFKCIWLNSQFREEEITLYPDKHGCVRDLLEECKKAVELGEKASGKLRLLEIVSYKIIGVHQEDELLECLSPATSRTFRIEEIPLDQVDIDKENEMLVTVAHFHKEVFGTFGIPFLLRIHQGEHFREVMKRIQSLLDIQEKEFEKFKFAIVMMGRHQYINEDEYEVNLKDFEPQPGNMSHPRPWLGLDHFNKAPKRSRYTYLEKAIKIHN

The experiment concerns the target Ubiquitin carboxyl-terminal hydrolase 7 (Homo sapiens) (UniProt Q93009). The experiment can be described thus: Inhibitors of USP1/UAF1: Hit Validation in USP7 Diubiquiting Gel Assay. As to conditions: USP7 K63 diubiquitin cleavage, SDS-PAGE gel densitometry. From the text: Deubiquitinating enzymes (DUBs) are a class of enzymes that can cleave isopeptide bond formed between the C-terminal carboxylate of ubiquitin and a lysine side-chain amino group on the target protein. Among them, ubiquitin specific proteases (USPs) constitute the largest DUB family. Human USPs are emerging as promising targets for pharmacological intervention because of their connection to a number of human diseases, including prostate, colon and breast cancer (1, 2), pediatric acute lymphoblastic leukemia (3), and familial cylindromatosis (4). The advantage of inhibiting USPs lies in the potential specificity of therapeutic intervention that can lead to better efficacy and reduce nonspecific side effects. In a collaboration between the University of Delaware and the NIH Chemical Genomics Center, a high-throughput screen assay was developed to screen for USP1/UAF1 inhibitors. This miniaturized assay has a fluorescent read-out and is used to screen the NIH Molecular Libraries Small Molecule Repository (MLSMR) in order to identify a small molecule that inhibits USP1. Follow-up assays have also been developed to further test the hits from the primary screen. This assay validates the hits identified from the primary screen using a USP7 diubiquiting gel assay. NIH Chemical Genomics Center [NCGC] NIH Molecular Libraries Probe Centers Network [MLPCN] MLPCN Grant: DA030552-01 Assay Submitter (PI): Zhihao Zhuang, University of Delaware 1. Priolo, C., et al. (2006) The isopeptidase USP2a protects human prostate cancer from apoptosis. Cancer Res 66, 8625-8632 2. Popov, N., et al. (2007) The ubiquitin-specific protease USP28 is required for MYC stability. Nat Cell Biol 9, 765-774 3. […]
The inhibition assay contains 5 nM USP7, 2 microM K63 linked diubiquitin, and inhibitors at varied concentrations (0.08 microM - 114 microM). […] The intensity of the individual diubiquitin and monoubiquitin band was quantified using Quantity One 4.3.1 (Biorad, Hercules, CA). The percentage of the conversion was determined and used to calculate the reaction rate. […]
As for `FC(F)(F)c1ccccc1-c1nc(NCc2cccs2)c2ccccc2n1`, the Potency is 37.8 µM (active). In the case of `Cc1cccc(CNc2ccnc(-c3ccccc3C(F)(F)F)n2)c1`, the Potency was 20.9 µM (active). To `Cc1ccccc1-c1nc(NCc2cccs2)c2ccccc2n1` belongs 19.4 µM (active).
